# Experimental data: PubChem BioAssay (NCATS)
# Results filed as inconclusive are left out. A call without a number means that no potency is given here. Calls of active or inactive are those of the source. Calls follow the shape of the dose curve; as a rule, active = well fitted curve in the direction sought with a large enough effect; inconclusive = small, poorly fitted or top-dose-only effect, or another doubt; inactive = no such curve, though single readings can be large; an effect the other way counts as inactive or inconclusive.
# Legend:
# [1] = qHTS to identify inhibitors of the type 1 interferon - major histocompatibility complex class I in skeletal muscle: primary screen against the NCATS Mechanism Interrogation Plate v5.0 (MIPE) Libary (AID 1347411); also: nearly all actives have a fitted effect of over 65% in size; also: potency is read from the fitted curve at half-maximal effect
# Outline: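 HLA-B HiBit myoblasts, dexamethasone-free medium + 4 ng/ml IFN-b, 24 h compound, 11-pt 1:3 from 46 uM final. Readout: Nano-Glo HiBiT lytic luminescence after 10 min lysis, RT.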
# [2] = molecular target: Calcium and integrin-binding protein 1 (Homo sapiens) (UniProt Q99828); test: Confirmatory qHTS for Identification of Calcium Integrin Binding Protein 1 (CIB1) Competitor (AID 1508617); also: potency is read from the fitted curve at half-maximal effect; nearly all actives have a fitted effect of over 65% in size
# Calcium and integrin-binding protein 1 (Homo sapiens), sequence (Q99828 whole entry, looked up): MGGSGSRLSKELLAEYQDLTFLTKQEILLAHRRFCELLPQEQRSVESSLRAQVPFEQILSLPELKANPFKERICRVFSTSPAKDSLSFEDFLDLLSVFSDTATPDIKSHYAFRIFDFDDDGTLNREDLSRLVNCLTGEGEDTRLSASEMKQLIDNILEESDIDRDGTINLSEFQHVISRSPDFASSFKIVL
# Outline: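 FP competition: CIB1-GST (1 uM final) in 5 mM HEPES pH 7.4, 125 mM NaCl, 5 mM CaCl2, 0.01% Tween20 preincubated 15 min RT with compounds (up to 114 uM), then FITC-alphaIIb peptide (100 nM), 15 min RT; Ex 480/Em 540.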
# [3] = molecular target: Calcium and integrin-binding protein 1 (Homo sapiens) (UniProt Q99828); test: Primary qHTS for Identification of Calcium Integrin Binding Protein 1 (CIB1) Competitor (AID 1508620); also: potency is read from the fitted curve at half-maximal effect
# Outline: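 Fluorescence polarization competition: CIB1-GST (1 uM final) preincubated with compound 15 min at room temperature, then FITC-labeled alphaIIb peptide (100 nM final) added for another 15 min. Polarization read at Ex 480/Em 540.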
# [4] = molecular target: Protein phosphatase 1D (Homo sapiens) (UniProt O15297); test: RapidFire Mass Spectrometry qHTS Assay for Modulators of WT P53-Induced Phosphatase 1 (WIP1) (AID 1347424);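 also: amount of dephosphorylated VEPPL-S-QETFS peptide product formed by WIP1; series mostly up to about 63 µM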
# Protein phosphatase 1D (Homo sapiens), sequence (O15297 whole entry, looked up): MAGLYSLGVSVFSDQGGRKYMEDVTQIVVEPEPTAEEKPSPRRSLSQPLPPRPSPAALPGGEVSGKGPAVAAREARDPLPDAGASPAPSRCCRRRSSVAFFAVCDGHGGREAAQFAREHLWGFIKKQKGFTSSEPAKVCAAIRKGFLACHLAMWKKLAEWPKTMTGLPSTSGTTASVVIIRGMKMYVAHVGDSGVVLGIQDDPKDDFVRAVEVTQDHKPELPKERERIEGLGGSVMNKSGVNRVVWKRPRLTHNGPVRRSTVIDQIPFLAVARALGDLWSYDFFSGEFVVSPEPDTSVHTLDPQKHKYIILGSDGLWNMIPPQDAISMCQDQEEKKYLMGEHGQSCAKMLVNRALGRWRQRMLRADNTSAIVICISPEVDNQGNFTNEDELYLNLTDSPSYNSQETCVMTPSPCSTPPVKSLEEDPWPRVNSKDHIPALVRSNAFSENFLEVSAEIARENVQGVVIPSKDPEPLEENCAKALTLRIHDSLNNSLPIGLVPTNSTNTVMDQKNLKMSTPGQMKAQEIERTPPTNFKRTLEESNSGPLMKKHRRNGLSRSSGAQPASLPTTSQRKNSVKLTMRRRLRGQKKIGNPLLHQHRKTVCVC
# Outline: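 Mass-spectrometric measurement of dephosphorylated peptide after a 5 min room-temperature reaction of 10 nM WIP1 with 2 uM phosphopeptide, following 1 h compound preincubation in 30 mM MgCl2 buffer.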
# [5] = molecular target: Protein phosphatase 1D (Homo sapiens) (UniProt O15297); test: Rhodamine-PBP qHTS Assay for Modulators of WT P53-Induced Phosphatase 1 (WIP1) (AID 1347425)
# Outline: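 WIP1 (5 nM final) was preincubated with compound for 1 hour at room temperature. It then dephosphorylated 10 uM VEPPL-pS-QETFS peptide in Tris-HCl pH 7.5 with 30 mM MgCl2. Released Pi was detected by 10 uM Rh-PBP fluorescence (ex 525/em 598 nm) read at 1-min intervals for 11 min, as delta f1 - f0.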
# [6] = Validation qHTS assay for inhibitors of Activation Induced Cytidine Deaminase (AID): UDG Counterscreen signal (AID 1347427)
# Outline: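 Fluorescence at 560 nm excitation, 665 nm emission reports UDG signal after 250 mM NaOH (2x) addition and 30 min. Enzymes (AID 1 uM, UDG 2 U/mL, at 4/3x) preincubated 10 min with compound, then 4 h with 4x 250 nM DJC20/DJC23 substrate at room temperature.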
# [7] = molecular target: Single-stranded DNA cytosine deaminase (Homo sapiens) (UniProt Q9GZX7); test: Validation qHTS assay for inhibitors of Activation Induced Cytidine Deaminase (AID): AID signal (AID 1347429)
# Single-stranded DNA cytosine deaminase (Homo sapiens), sequence (Q9GZX7 whole entry, looked up): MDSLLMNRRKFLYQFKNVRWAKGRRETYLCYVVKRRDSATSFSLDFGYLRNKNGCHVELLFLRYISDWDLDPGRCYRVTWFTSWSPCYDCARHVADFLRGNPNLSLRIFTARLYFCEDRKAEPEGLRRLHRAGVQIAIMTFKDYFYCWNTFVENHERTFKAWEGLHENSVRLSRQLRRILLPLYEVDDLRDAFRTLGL
# Outline: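 AID+UDG coupled FRET deamination; cpds up to 114 uM final; DJC20/DJC23 substrate, 4 hr RT; NaOH stop, 30 min RT; read Ex 540/Em 590.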
# [8] = Primary qHTS for inhibitors of La Crosse Virus (LACV) - induced cell death in SH-SY5Y cells (AID 1508616);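 also: top concentration of the series differs between compounds; higher means more rescue of cells from virus-induced death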
# Outline: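 Cytopathicity rescue screen: compounds pinned onto SH-SY5Y cells, which are then infected with LACV (MOI 0.01) and held 6 days at 37C. Percent activity is scaled between infected DMSO control and uninfected DMSO control.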
# [9] = molecular target: Calcium and integrin-binding protein 1 (Homo sapiens) (UniProt Q99828); test: Validation qHTS for Identification of Calcium Integrin Binding protein 1 (CIB1) Competitor (AID 1508618)
# Outline: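 Fluorescence polarization with 1 uM CIB1-GST and 100 nM FITC-alphaIIb peptide in HEPES pH 7.4, NaCl, 5 mM CaCl2, Tween20. Compounds at up to 114 uM final, preincubated with protein 15 min; read after 15 min more at RT.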
smiles,measurement,setting,value
C=C1C(=O)[C@@]23C(CC[C@@H]1[C@H]2O)[C@@]12CO[C@]3(O)[C@@H](O)[C@@H]1C(C)(C)CC[C@@H]2O (stereo not given in full),Potency,[1],6.58 µM (active)
same,Potency,[2],25.1 µM (active)
same,Potency,[3],44.7 µM (active)
O=C(CCCCCCC(=O)Nc1ccccc1)NO,Potency,[1],1.47 µM (active)
same,outcome,[4],inactive
same,outcome,[5],inactive
same,Potency,[3],inactive
Clc1ccc(C(c2ccc(Cl)cc2)n2cc[n+](CC(OCc3ccc(Cl)cc3Cl)c3ccc(Cl)cc3Cl)c2)cc1 (stereo not given),Potency,[1],16.5 µM (active)
same,outcome,[6],inactive
same,Potency,[7],inactive
same,outcome,[8],inactive
same,outcome,[9],inactive
same,Potency,[3],inactive
Clc1ccc(Cn2c(CN3CCCC3)nc3ccccc32)cc1,Potency,[1],inactive
same,outcome,[4],inactive
same,outcome,[5],inactive
same,outcome,[6],inactive
same,Potency,[7],inactive
same,outcome,[8],inactive
same,outcome,[9],inactive
same,Potency,[3],inactive
Cc1nc(N)sc1-c1ccnc(Nc2ccc(N3CCOCC3)cc2)n1,Potency,[1],3.7 µM (active)
same,Potency,[3],inactive
NC(=O)c1cnc(-c2ccc(C3(N)CCC3)cc2)c(-c2ccccc2)c1,Potency,[1],inactive
CC/C(=C(\c1ccccc1)c1ccc(OCCN(C)C)cc1)c1ccccc1,Potency,[1],30.1 µM (active)
same,outcome,[4],inactive
same,outcome,[5],inactive
same,outcome,[6],inactive
same,Potency,[7],inactive
same,outcome,[8],inactive
COc1ccc2cccc(CCNC(C)=O)c2c1,Potency,[1],inactive
same,outcome,[4],inactive
same,outcome,[5],inactive
same,outcome,[8],inactive
same,Potency,[3],inactive
COC(=O)[C@@H]1[C@H]2C[C@H]3c4[nH]c5ccccc5c4CCN3C[C@@H]2CC[C@@H]1O,Potency,[1],inactive
same,outcome,[4],inactive
same,outcome,[5],inactive
same,outcome,[6],inactive
same,Potency,[7],inactive
same,outcome,[8],inactive
Nc1ncnc2ccccc12,Potency,[1],inactive
same,Potency,[3],inactive
CC(C)(C)Cn1c(N)nc2ccc(-c3[nH]c(C(C)(C)C)nc3-c3ccc(F)cc3)nc21,Potency,[1],inactive
same,Potency,[3],inactive
